The source of these data is PubChem BioAssay (NCATS).

Structures are written as SMILES. Records with an inconclusive call do not appear. Activity calls are given as the source filed them. Calls come from the whole dose curve; as a rule, active = well fitted inhibition curve with a large enough effect; inconclusive = small, poorly fitted or top-dose-only effect; inactive = flat fitted curve, though single readings scatter.

For the assay, the target named is Lysine-specific demethylase 5B (Homo sapiens) (UniProt Q9UGL1). Briefly: Optimization screen for KDM5B Histone Demethylases FDH coupled qHTS against the LOPAC library (AID 1347166). To be noted: KDM5B demethylation, FDH-coupled NADH fluorescence (FDH is formaldehyde dehydrogenase); series mostly up to 57.5 µM. Summed up: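 KDM5BDeltaAP (200nM final) in 50mM HEPES pH 7.5, 0.01% Tween-20 was preincubated with compound for 10 min at room temperature. A substrate mix of 12.5uM H3K4Me3, 25uM a-ketoglutarate, ascorbate, Fe2+, NAD+ and formaldehyde dehydrogenase was then added. NADH fluorescence (340/450 nm) was read initially and after 30 min.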
Sequence of Lysine-specific demethylase 5B (Homo sapiens) (Q9UGL1 whole entry, looked up): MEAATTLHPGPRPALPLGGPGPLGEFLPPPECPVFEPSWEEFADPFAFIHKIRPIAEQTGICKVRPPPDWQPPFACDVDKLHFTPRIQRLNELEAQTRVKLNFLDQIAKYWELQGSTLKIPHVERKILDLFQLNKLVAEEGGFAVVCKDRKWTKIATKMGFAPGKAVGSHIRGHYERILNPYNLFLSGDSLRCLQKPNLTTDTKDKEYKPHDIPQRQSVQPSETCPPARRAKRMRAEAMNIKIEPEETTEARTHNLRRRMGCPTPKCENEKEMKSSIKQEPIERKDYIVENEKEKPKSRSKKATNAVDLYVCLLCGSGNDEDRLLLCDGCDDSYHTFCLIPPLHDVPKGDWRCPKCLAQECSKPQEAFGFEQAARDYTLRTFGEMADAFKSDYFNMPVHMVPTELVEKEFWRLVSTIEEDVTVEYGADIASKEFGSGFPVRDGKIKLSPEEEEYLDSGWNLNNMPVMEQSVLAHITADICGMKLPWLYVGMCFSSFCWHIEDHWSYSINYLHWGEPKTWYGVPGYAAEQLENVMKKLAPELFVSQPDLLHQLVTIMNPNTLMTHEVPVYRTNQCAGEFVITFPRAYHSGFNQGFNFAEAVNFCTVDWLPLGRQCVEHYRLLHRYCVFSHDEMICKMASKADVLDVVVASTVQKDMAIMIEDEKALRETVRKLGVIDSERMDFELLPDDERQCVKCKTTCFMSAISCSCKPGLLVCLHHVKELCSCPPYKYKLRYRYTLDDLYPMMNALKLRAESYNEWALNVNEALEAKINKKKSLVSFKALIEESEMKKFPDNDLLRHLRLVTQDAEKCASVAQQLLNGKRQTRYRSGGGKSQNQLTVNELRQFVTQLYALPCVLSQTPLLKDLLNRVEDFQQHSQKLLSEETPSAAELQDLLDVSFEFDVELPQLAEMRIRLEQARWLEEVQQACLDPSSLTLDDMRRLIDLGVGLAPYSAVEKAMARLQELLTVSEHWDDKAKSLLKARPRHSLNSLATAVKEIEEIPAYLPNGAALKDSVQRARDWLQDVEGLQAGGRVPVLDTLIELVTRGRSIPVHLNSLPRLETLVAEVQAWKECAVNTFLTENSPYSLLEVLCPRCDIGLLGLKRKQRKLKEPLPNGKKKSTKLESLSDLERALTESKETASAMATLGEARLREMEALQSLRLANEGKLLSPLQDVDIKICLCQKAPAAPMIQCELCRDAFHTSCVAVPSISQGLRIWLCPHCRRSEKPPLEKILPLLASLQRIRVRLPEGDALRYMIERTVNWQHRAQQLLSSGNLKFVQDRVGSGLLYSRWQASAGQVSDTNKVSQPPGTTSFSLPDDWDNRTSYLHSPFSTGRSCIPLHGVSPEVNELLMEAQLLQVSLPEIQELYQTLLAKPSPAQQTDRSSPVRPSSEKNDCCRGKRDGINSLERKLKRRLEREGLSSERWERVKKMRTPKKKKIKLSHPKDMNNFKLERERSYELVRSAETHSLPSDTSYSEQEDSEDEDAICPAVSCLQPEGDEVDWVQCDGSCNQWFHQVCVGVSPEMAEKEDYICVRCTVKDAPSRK
A general note: Quantitative high-throughput screening tests each substance at several concentrations.
Consider `NCCCCC(=O)O`, for which the molecule was called inactive. To `N[C@@H](CC(=O)O)C(=O)O` belongs “inactive”; to `COc1cc(C(O)CO)ccc1OS(=O)(=O)O` (stereo unspecified), “inactive”; to `Nc1nc(SCc2ccc([N+](=O)[O-])cc2)c2ncn([C@@H]3O[C@H](CO)[C@@H](O)[C@H]3O)c2n1`, “inactive”. With `Fc1cccc(/C=N/N=C/c2cccc(F)c2)c1` the entry was “inactive”; with `Nc1nc(Nc2ccccc2)nc2c1ncn2[C@@H]1O[C@H](CO)[C@@H](O)[C@H]1O`, “inactive”. To `CN(C)c1ccc(/C=C2\C(=O)Nc3ccccc32)cc1` belongs “inactive”; to `O=C(Nc1ccccc1)c1cc([N+](=O)[O-])ccc1Cl`, “inactive”; to `OC[C@H]1O[C@@H](n2cnc3c(Nc4ccccc4)ncnc32)[C@H](O)[C@@H]1O`, “inactive”. For `NC(N)=NC(=O)c1nc(Cl)c(N2CCCCCC2)nc1N`, the molecule was called inactive.

With `CC(C)CC(NP(=O)(O)O[C@@H]1O[C@@H](C)[C@H](O)[C@@H](O)[C@H]1O)C(=O)NC(Cc1c[nH]c2ccccc12)C(=O)O` (stereo partly specified), the result was inactive. To `COC(=O)c1c(C)[nH]c(C)c1C(=O)c1ccccc1Cc1ccccc1` belongs “inactive”; to `C#CCN1C(C)=C(C(=O)OC)C(c2cccc([N+](=O)[O-])c2)C(C(=O)OCC)=C1C` (stereo unspecified), “inactive”; to `O=C(/C=C/c1ccc(O)c(O)c1)OCCc1ccccc1`, “inactive”. `O=C(O)CNC(=O)C(CS)Cc1ccccc1` (stereo unspecified): the outcome was inactive. With `Nc1ncnc2c1ncn2[C@@H]1O[C@H](COP(=O)(O)OP(=O)(O)OP(=O)(O)OP(=O)(O)OC[C@@H]2O[C@H](n3cnc4c(N)ncnc43)[C@@H](O)[C@H]2O)[C@@H](O)[C@H]1O` the entry was “inactive”.

On to `Cn1cc(C2=C(c3ccc(Cl)cc3Cl)C(=O)NC2=O)c2ccccc21`, for which the call was inactive.

`CCCCCC(O)c1cccc(OCc2ccc3ccccc3n2)c1` (stereo unspecified): the outcome was inactive.

Regarding `CCCCCCCCCCCCCCCCCC(=O)OC(CC(=O)O)C[N+](C)(C)C` (stereo unspecified), the molecule was called inactive. With `c1ccc(-c2ccccn2)nc1` the entry was “inactive”; with `CCCCCCCCCCCCCCCCCC(=O)NCC(COP(=O)([O-])OCC[N+](C)(C)C)OCC` (stereo unspecified), “inactive”.

For `O=C(O)CC1CC(c2ccccc2)=NO1` (stereo unspecified), the molecule was classed as inactive. With `CN1CC(=O)N/C1=N/C(=O)Nc1cccc(Cl)c1` the entry was “inactive”; with `Cc1nc2sccn2c(=O)c1CCN1CCC(=C(c2ccccc2)c2ccc(F)cc2)CC1`, “inactive”.

As to `O=C(O)c1cc([N+](=O)[O-])ccc1NCCCc1ccccc1`, the molecule was classed as inactive. Take `OCC1O[C@H](O)C(Cl)C(O)C1O` (stereo partly specified): the molecule was classed as inactive.

For the molecule `O=C(O)c1cc(=O)c2c(Cl)cc(Cl)cc2[nH]1`, the molecule was called inactive. With `Clc1ccc(N2CCN(Cc3c[nH]c4ncccc34)CC2)cc1` the entry was “inactive”; with `O=C(O)CCCC[C@@H]1CCSS1`, “inactive”. For the molecule `CCCCCCCCCCCCCCCC(=O)NCC(COP(=O)([O-])OCC[N+](C)(C)C)OCC` (stereo unspecified), the outcome was inactive. With `CNC(=O)[C@H]1O[C@@H](n2cnc3c(NCc4ccc(N)cc4)ncnc32)[C@H](O)[C@@H]1O` the entry was “inactive”; with `NC(CCCP(=O)(O)O)C(=O)O` (stereo unspecified), “inactive”. With `COc1ccccc1N1CCN(CCCCNS(=O)(=O)c2cccc3c(N(C)C)cccc23)CC1`, the molecule was classed as inactive.

For `CN1[C@@H](CC(=O)c2ccccc2)CCC[C@H]1C[C@H](O)c1ccccc1`, the molecule was called inactive. With `Cc1cc(NC(=O)Nc2ccc3c(ccn3C)c2)sn1` the entry was “inactive”. With `C=CC(N)CCC(=O)O` (stereo unspecified) the entry was “inactive”.
